# Experiments:
# Conditions in all cases: concentration: 1 μM,replicates: in singlicate; n = 1
# DYRK1B = tested on: DYRK1B
# DYRK2 = tested on: DYRK2
# EGFR = tested on: EGFR
# EIF2AK1 = tested on: EIF2AK1
# EPHA1 = tested on: EPHA1
# EPHA2 = tested on: EPHA2
# EPHA3 = tested on: EPHA3
# EPHA4 = tested on: EPHA4
# EPHA5 = tested on: EPHA5
# EPHA6 = tested on: EPHA6
# EPHA7 = tested on: EPHA7
# EPHA8 = tested on: EPHA8
# EPHB1 = tested on: EPHB1
# EPHB2 = tested on: EPHB2
# EPHB3 = tested on: EPHB3
# EPHB4 = tested on: EPHB4
# EPHB6 = tested on: EPHB6
# ERBB2 = tested on: ERBB2
# ERBB3 = tested on: ERBB3
# ERBB4 = tested on: ERBB4
# 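Note: KINOMEscan kinase panel screen.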
SMILES,%Inh (DYRK1B),%Inh (DYRK2),%Inh (EGFR),%Inh (EIF2AK1),%Inh (EPHA1),%Inh (EPHA2),%Inh (EPHA3),%Inh (EPHA4),%Inh (EPHA5),%Inh (EPHA6),%Inh (EPHA7),%Inh (EPHA8),%Inh (EPHB1),%Inh (EPHB2),%Inh (EPHB3),%Inh (EPHB4),%Inh (EPHB6),%Inh (ERBB2),%Inh (ERBB3),%Inh (ERBB4)
Cc1cc2cn[nH]c2cc1-c1cccc2c(N)c(C(N)=O)nnc12,0%,23%,56%,26%,17%,0%,0%,8%,89%,0%,19%,11%,15%,0%,0%,0%,64%,14%,30%,87%
Cc1cc(C(=O)Nc2ccc(Oc3ccc4nc(NC(=O)C5CC5)cn4n3)cc2)nn1-c1ccccc1,0%,0%,0%,0%,45%,29%,0%,48%,6%,46%,0%,37%,18%,30%,19%,37%,89%,19%,87%,19%
C=CC(=O)Nc1cc2c(Nc3ccc(F)c(Cl)c3)ncnc2cc1OCCCN1CCOCC1 [GW781483],23%,17%,,11%,25%,0%,13%,5%,7%,,8%,33%,9%,,0%,24%,52%,,83%,
O=C(NCCCN1CCOC1=O)c1cnc(NCc2cc(Cl)ccc2Cl)nc1NC1CCCC1,21%,0%,0%,0%,12%,25%,0%,14%,17%,28%,2%,4%,8%,12%,24%,16%,19%,46%,0%,9%
Cl.Oc1cc(-c2nc(-c3ccccc3)[nH]c2-c2ccncc2)ccc1Cl [SB-386023],0%,5%,20%,0%,59%,0%,5%,0%,23%,36%,9%,14%,0%,0%,22%,30%,14%,0%,0%,23%
Cl.Cl.NC[C@H](CC1CCCCC1)NC(=O)c1cc(Br)c(-c2ccnc3[nH]ccc23)s1 [GSK1581427],71%,67%,23%,0%,42%,12%,0%,13%,0%,25%,14%,52%,17%,0%,5%,10%,10%,1%,0%,22%
Cc1n[nH]c2ccc(-c3cc(OC[C@@H](N)Cc4ccccc4)cnc3-c3ccoc3)cc12.O=C(O)C(F)(F)F.O=C(O)C(F)(F)F [GSK507358],49%,40%,87%,0%,5%,0%,43%,0%,0%,4%,10%,21%,0%,0%,14%,8%,8%,77%,0%,64%
Nc1nc(Nc2ccccc2)cc(-c2ccc3c(N)n[nH]c3c2)n1 [GSK2225749],19%,88%,16%,0%,0%,32%,0%,0%,0%,0%,0%,0%,4%,0%,0%,0%,0%,32%,0%,0%
C[C@@H]1CCN(C(=O)CC#N)C[C@@H]1N(C)c1ncnc2[nH]ccc12,0%,0%,,6%,6%,0%,0%,0%,0%,0%,21%,10%,0%,0%,0%,0%,10%,0%,0%,15%
CNC(=O)c1ccccc1Sc1ccc2c(/C=C/c3ccccn3)n[nH]c2c1,0%,0%,,6%,12%,9%,0%,0%,0%,0%,0%,0%,0%,0%,0%,0%,80%,22%,1%,6%
Cc1occc1-c1nc(N)c(OC[C@@H](N)Cc2c[nH]c3ccccc23)cc1-c1cc2c(C)n[nH]c2cn1 [GSK1660450],91.6%,92.1%,97.2%,12%,16%,13%,30%,14%,0%,32%,3%,24%,24%,0%,23%,11%,0%,79%,0%,56%
CCn1c(-c2nonc2N)nc2c(C#CC(C)(C)O)nc(OCCN)cc21.Cl.Cl [GSK902056],4%,0%,24%,8%,19%,19%,21%,15%,0%,11%,0%,2%,3%,1%,11%,20%,0%,11%,0%,20%
CC(C)Nc1cc(-c2ccc3c(N)n[nH]c3c2)nc(N)n1 [GSK2221681],14%,87%,58%,0%,0%,0%,0%,0%,0%,0%,12%,18%,0%,0%,0%,0%,0%,8%,0%,0%
CCN(CC)CCCCNc1ncc2cc(-c3c(Cl)cccc3Cl)c(NC(=O)NC(C)(C)C)nc2n1,1%,0%,,46%,99.6%,99.6%,99.4%,91.5%,95.9%,95.6%,0%,99.9%,99.9%,93%,26%,92.6%,98.9%,35%,68%,38%
COc1ccc(C[C@@H](CN)NC(=O)c2cc(Br)c(-c3ccnc4[nH]ccc34)s2)cc1.Cl.Cl [GSK1389063],91.3%,69%,37%,7%,52%,17%,44%,25%,0%,33%,12%,59%,19%,1%,31%,32%,35%,25%,0%,38%
NC(=O)c1cc(-c2ccccc2)cc2c(C3CCNCC3)c[nH]c12 [GSK301362],45%,23%,25%,0%,18%,10%,0%,6%,0%,3%,20%,23%,26%,29%,15%,1%,16%,16%,0%,9%
Cl.Cl.Nc1nc(-c2ccc3c(N)n[nH]c3c2)cc(N2CCCC(NC(=O)c3ccccc3)C2)n1 (stereo not shown) [GSK2286775],18%,80%,28%,0%,13%,0%,0%,15%,0%,6%,11%,16%,27%,10%,11%,3%,26%,0%,0%,33%
Cc1ccc2c(-c3ccncc3)c(-c3ccc(F)cc3)nn2c1.Cl [GW461484],4%,9%,43%,0%,10%,8%,13%,0%,0%,5%,7%,15%,0%,0%,5%,0%,27%,21%,0%,3%
C[C@H]1Oc2cc(cnc2N)-c2c(nn(C)c2C#N)CN(C)C(=O)c2ccc(F)cc21,6%,0%,9%,0%,53%,48%,0%,1%,24%,33%,35%,2%,27%,30%,2%,35%,82%,28%,0%,0%
C[C@@H](Oc1cc(-c2cnn(C3CCNCC3)c2)cnc1N)c1c(Cl)ccc(F)c1Cl,0%,30%,0%,14%,93.5%,82%,37%,49%,51%,90.2%,,54%,68%,,16%,52%,99.6%,7%,0%,0%
Cc1ccc(-n2nc(C(C)(C)C)cc2NC(=O)Nc2ccc(OCCN3CCOCC3)c3ccccc23)cc1 [GW839464],100%,14%,33%,0%,52%,,,6%,0%,23%,72%,86%,,37%,7%,31%,0%,24%,26%,0%
CC(C)N1C(=O)Cc2cc(Nc3ncc(C(F)(F)F)c(NCc4cccc(S(C)(=O)=O)c4)n3)ccc21,38%,19%,0%,0%,4%,0%,9%,1%,3%,3%,12%,5%,16%,3%,0%,0%,49%,15%,13%,0%
CN(C)CCOc1ccc(-c2cc(-c3c[nH]nc3-c3ccccn3)ccn2)cc1 [GW835314],22%,17%,28%,93.7%,18%,10%,18%,90%,5%,84%,8%,14%,2%,11%,59%,8%,8%,0%,43%,0%
CCN(CC)CCOc1ccc(Nc2ncc3cc(-c4c(Cl)cccc4Cl)c(=O)n(C)c3n2)cc1 [SB-601273],14%,11%,,96.9%,100%,100%,96.6%,100%,99.8%,97.9%,11%,99.6%,99.8%,100%,99.9%,100%,98.9%,92.8%,99.4%,82%
Cl.Cl.NC[C@H](Cc1ccc(C(F)(F)F)cc1)NC(=O)c1cc(Br)c(-c2ccnc3[nH]ccc23)s1 [GSK1487252],41%,33%,30%,0%,26%,14%,0%,19%,0%,29%,10%,47%,12%,10%,20%,14%,12%,9%,0%,41%
O=C(NCCNc1ccnc(NCc2ccc(F)cc2)n1)c1cc2ccccc2s1 [GSK1379944],0%,0%,23%,0%,10%,17%,0%,22%,0%,19%,12%,34%,6%,80%,27%,16%,18%,13%,0%,0%
CN(C)CC(O)COc1ccc(Nc2nccc(-c3cnn4nc(N5CCOCC5)ccc34)n2)cc1 (stereo not shown) [GW767488],69%,87%,17%,42%,34%,0%,9%,8%,9%,0%,9%,0%,9%,0%,0%,95.4%,73%,5%,40%,33%
